# ± gives the standard deviation of the averaged measurements.
# Test system: (4S)-cis-verbenol A-neuron OSN class
# Assay: net action potential response of A-neuron (blank-subtracted) (spikes/s (Hz)); higher = stronger excitation
# Conditions: 10 µg on filter paper; neuron: A neuron (large spike amplitude)
# Experimental: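 Single sensillum recordings from antennal olfactory sensilla of live adult Ips typographus. Each compound was 10 µg in paraffin oil on filter paper, delivered as a 0.5 s puff. Net response = spikes in the first 0.5 s of response minus the 0.5 s pre-stimulus count, doubled to give Hz, with blank response subtracted. Values are for the large-spike A-neuron class of each of seven sensillum types that co-house the lanierone B-neuron; N = 1-4 sensilla, averaged.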
row,Structure (SMILES),net action potential response
1,CC(=O)OCc1ccccc1 [Benzyl acetate],1.33 ± 8.1
2,"CC1=CCC2C(C1)C2(C)C (single isomer, unassigned; (+)) [(+)-3-Carene]",3.33 ± 7
3,C=CC(C)(C)O [2-Methyl-3-buten-2-ol],-4 ± 4
4,COc1ccccc1 [Anisole],1.33 ± 7.6
5,CCC1CCC2(CCCO2)O1 (racemic) [(±)-Chalcogran],1.33 ± 5
6,C=CCc1ccc(OC)c(OC)c1 [Eugenol methyl ether],-0.667 ± 8.1
7,"COc1ccc(C)cc1OC [3,4-Dimethoxytoluene]",-2.67 ± 2.3
8,C=C1CCC2(C(C)C)CC12 (racemic) [(±)-Sabinene],-4 ± 7.2
9,CCC/C=C/CO,2 ± 4
10,C=C1[C@@H]2CC[C@@H](C2)C1(C)C (racemic) [(±)-Camphene],4 ± 3.5
11,"c1ccc2c(c1)CCO2 [2,3-Dihydrobenzofuran]",0 ± 2
12,C=CC(=C)CC(O)C=C(C)C (racemic) [(±)-Ipsdienol],-2.67 ± 2.3
13,CC(=O)OC/C=C(\C)CCC=C(C)C [Geranyl acetate],-2.67 ± 4.2
14,C=C(C)[C@@H]1CC=C(C)CC1 [(-)-Limonene],0.667 ± 8.1

# From the supplement of paper PMC11577813, “Eurasian spruce bark beetle detects lanierone using a highly expressed specialist odorant receptor, present in several functional sensillum types” (BMC Biology, 2024)
